± gives the standard deviation.
What follows are compounds tested on OVCAR-3-derived ovarian cancer stem-like cells (spheroids) (assay: cell growth relative to untreated control; higher = more growth (less inhibition)). Details: 2.29 µM; 96 h.
In short: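 Stem-like cells derived from OVCAR-3 spheroids were dissociated with trypsin and seeded at 50,000 cells/mL in stem cell medium in ultra-low attachment 96-well plates, then preincubated for 24 h. Each compound was added at 2.29 uM to 4 replicate wells and left for 96 h at 37°C, 5% CO2. Viability came from TOX8 resazurin fluorescence (ex 560/em 590 nm) read after 4 h. Percent growth was expressed relative to untreated wells, after blank subtraction and removal of outliers by the Grubbs test.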
O=C1N[C@H]2[C@H](O)[C@H](O)[C@@H](O)[C@H](O)[C@@H]2c2cc3c(c(O)c21)OCO3 showed a cell growth of 19.5 ± 2.6%.
Work on C/C1=C\[C@H](C)C[C@H](C)OC(=O)CC(c2ccc(O)cc2)NC(=O)[C@@H](Cc2c(Br)[nH]c3ccccc23)N(C)C(=O)[C@H](C)NC(=O)[C@@H](C)C1 (some centres undefined) yielded a cell growth of 25 ± 5.7%.
With CC(=O)O[C@H]1C[C@H](O[C@H]2[C@@H](O)C[C@H](O[C@H]3[C@@H](O)C[C@H](O[C@H]4CC[C@@]5(C)[C@H](CC[C@@H]6[C@@H]5CC[C@]5(C)[C@@H](C7=CC(=O)OC7)CC[C@]65O)C4)O[C@@H]3C)O[C@@H]2C)OC(C)[C@H]1O[C@@H]1O[C@H](CO)[C@@H](O)[C@H](O)[C@H]1O (some centres undefined) the cell growth was 21.7 ± 8.3%.
CCCC/C=C/C=C/C=C/CCCCCCCC(=O)OCC(COC(=O)CCCCCCC/C=C/C1C=CC(CCCC)C(C(=O)O)C1C(=O)O)OC(=O)CCCCCCC/C=C/C=C/C=C/CCCC.OCCNCO (centres undefined) was tested, and the cell growth was 115 ± 16%.

Source: the supplement of paper PMC3484114
